From PubChem BioAssay (NCATS)
Inconclusive results are not listed. A number with no mark means an inactive call. Calls of active or inactive are those of the source. Calls come from the whole dose curve; as a rule, active = well fitted cell-killing curve with a large enough effect; inconclusive = small, poorly fitted or top-dose-only effect, or effect the other way; inactive = no such curve, though single readings can be large or run the other way.

Assay: Viability qHTS for spleen associated tyrosine kinase inhibitor (SYKi) drug resistant MV4-11 cells (AID 1963824); note: nearly all actives have a fitted effect of over 35% in size
Settings: SYKi-resistant MV4-11 viability, CellTiter-Glo, 72 h; series mostly up to 45 µM; viability, % of control: at the top concentration
Procedure, shortened: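 SYK-inhibitor-resistant MV4-11 AML cells were seeded at 500 per well onto compound and cultured 72 hours (37 °C, 5% CO2). CellTiter-Glo was then added, and after 10 min at room temperature, luminescence gave viability.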
Potency is the fitted concentration of half-maximal effect.

| SMILES | viability, % of control | Potency |
| --- | --- | --- |
| CC(C)(C)NCC(O)COc1cccc2c1CCCC2=O (stereo not given) | 77.5% |  |
| CC(C)(C)c1ccc(CN2CCN(C(c3ccccc3)c3ccc(Cl)cc3)CC2)cc1 (stereo not given) |  | 23.1 µM (active) |
| Cc1cccc(C)c1OCc1cc(C(=O)N2CCC(c3ccncc3)CC2)no1 |  | 9.2 µM (active) |
| C[C@@H]1O[C@@H](O[C@H]2[C@H](O[C@H]3CC[C@@]4(C)C(CC[C@]5(C)C4C=C[C@]46OC[C@@]7(CCC(C)(C)C[C@H]74)[C@@H](O)C[C@]65C)[C@]3(C)CO)O[C@H](CO)[C@@H](O)[C@@H]2O[C@@H]2O[C@H](CO)[C@@H](O[C@@H]3O[C@@H](C)[C@H](O)[C@@H](O)[C@H]3O)[C@H](O)[C@H]2O)[C@H](O)[C@H](O)[C@H]1O (stereo not given in full) |  | 4.37 µM (active) |
| C=C(C(=O)O)C1CCC(C)C2CCC(=O)OC2(C)C1 (stereo not given) |  | 20.6 µM (active) |
| COC(=O)N1CCC(n2ncc3c(N4CCOCC4)nc(-c4ccc(NC(=O)Nc5ccc(CO)cc5)cc4)nc32)CC1 |  | 0.0184 µM (active) |
| COc1ccc(CCC(=O)O)c(O[C@@H]2O[C@H](CO)[C@@H](O)[C@H](O)[C@H]2O)c1 | 90.4% |  |
| C=C1C(=O)OC2C1C(O)CC1(C)C(O)CCC(C=O)C21 (stereo not given) |  | 16.4 µM (active) |
| O=C1C[C@@H](c2ccc(O)cc2)Oc2cc(O)ccc21 |  | 14.6 µM (active) |
| C[C@@H]1CN(Cc2ncccn2)C[C@H]1c1nc2c(cnn2C2CCOCC2)c(=O)[nH]1 | 67.5% |  |
